Shown are actives, neighbours in structure and some others; about 19% of the full set was active somewhere.
IL1B secr inh: inflammasome signaling inhibition, IL-1 beta readout | THP-1 LPS/ATP IL-1B secretion, AlphaLISA, 16 h; stronger effect = lower value | AID 743279 | activity change, % at 57.5 µM | hit rate 4.7% among 360,000; in the data active = activity change below about -50%; inconclusive = mostly about -30% to -49%; note: % is set by controls: 0 for no effect and ±100 for the full control effect
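Secreted IL-1B measured by AlphaLISA bead assay after 16 h compound exposure of THP-1 cells; compounds (final up to 57.5 uM) added 1 h before LPS (250 ng/mL) and ATP (1.25 mM) stimulation; lower signal means less secretion.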
TDP1 cell CPT: growth inhibition of DT40 Tdp1-/-;hTDP1 cells with camptothecin (screen for TDP1 inhibitors); chicken DT40 Tdp1-/-;hTDP1 cells + 20 nM CPT, ATP luminescence, 48 h; Potency, µM (titrated, usually from 46.2 µM), for inactives: at the highest dose activity change, negative = growth inhibition, hits mostly inhibitors; hit rate 12% among 420,000; note: potency is the fitted concentration of half-maximal effect; % is set by controls: 0 for no effect and ±100 for the full control effect; nearly all actives have a fitted effect of over 55% in size
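Cell growth measured by CellTiter-Glo luminescence after a minimum 48 h, 37 C compound exposure with 20 nM CPT in Tdp1-knockout DT40 cells stably expressing hTDP1, seeded 400/well; qHTS titration format.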
TGFb inhibitor: blocks TGF-b signaling; HepG2 CAGA-GFP TGF-b/SMAD3 reporter, GFP fluorescence, 18 h; TGF-beta stimulated, 500 pg/mL final; hit rate 1.2% among 410,000; AID 588855; Potency, µM (top dose mostly 46.1 µM), for the others: at the highest dose activity, negative = inhibition, usual class: inhibitors; note: potency is the fitted concentration of half-maximal effect; % is set by controls: 0 for no effect and ±100 for the full control effect; nearly all actives have a fitted effect of over 65% in size
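Read-out: total well GFP (ex488/em500-530) summed from mean per-cell fluorescence. Cells: HEPG2 CAGA-GFP, 1% FBS DMEM, 18 h at 37 degrees C with 500 pg/mL final TGF-beta. Unstimulated wells served as the full-inhibition control; stimulated DMSO wells = 0%.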
HepG2 tox: kills HepG2 cells in TGF-b inhibitor counter-screen; HepG2 CAGA-GFP viability, ATP luminescence, 18 h; Potency, µM (series often up to 46.1 µM), inactives show at the top dose activity change, negative = cytotoxicity, most hits filed as cytotoxic; hit rate 0.76% among 410,000; note: potency is the fitted concentration of half-maximal effect
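HepG2 CAGA-GFP cells (1000/well, DMEM with 1% FBS) received compound, then TGF-beta at 500 pg/mL final, and were incubated 18 hours at 37 degrees C. Viability was read by CellTiter-Glo luminescence. Media-only wells were set as complete cell-killing and DMSO as no toxicity.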
TDP1 inh: TDP1 (human) enzyme inhibition | Q9NUW8 | recombinant TDP1, AlphaScreen DNA substrate cleavage | Potency, µM (top dose mostly 130 µM), for inactives: at the top dose activity change, negative = inhibition, actives largely listed as inhibitors | hit rate 0.28% among 350,000; note: potency is the fitted concentration of half-maximal effect; % is set by controls: 0 for no effect and ±100 for the full control effect; nearly all actives have a fitted effect of over 40% in size
Target sequence (Q9NUW8 whole entry, looked up): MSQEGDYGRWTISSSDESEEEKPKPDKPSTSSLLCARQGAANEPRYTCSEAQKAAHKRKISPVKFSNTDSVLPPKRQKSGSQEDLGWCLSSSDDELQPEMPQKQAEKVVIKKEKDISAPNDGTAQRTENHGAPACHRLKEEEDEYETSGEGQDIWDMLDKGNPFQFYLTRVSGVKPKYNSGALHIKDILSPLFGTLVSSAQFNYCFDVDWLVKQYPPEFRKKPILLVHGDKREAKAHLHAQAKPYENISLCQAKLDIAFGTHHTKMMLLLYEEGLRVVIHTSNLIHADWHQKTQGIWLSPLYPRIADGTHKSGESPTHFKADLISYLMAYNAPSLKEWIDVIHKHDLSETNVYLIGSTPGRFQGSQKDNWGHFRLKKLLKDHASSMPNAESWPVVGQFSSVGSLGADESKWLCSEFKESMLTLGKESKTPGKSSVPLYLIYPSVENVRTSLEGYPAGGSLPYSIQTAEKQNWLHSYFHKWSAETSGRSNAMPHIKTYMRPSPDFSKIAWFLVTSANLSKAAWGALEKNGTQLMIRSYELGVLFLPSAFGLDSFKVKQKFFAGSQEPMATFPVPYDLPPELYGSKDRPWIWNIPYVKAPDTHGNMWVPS
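Steps: enzyme plus compound, 15 min RT; add biotin/phosphotyrosine-FITC oligonucleotide (15 nM final), react 5 min; add donor/acceptor beads (10 ug/ml final), 10 min; read AlphaScreen. Tdp1 at 1 nM final.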
DT40 TDP1 no CPT: qHTS for Inhibitors of human tyrosyl-DNA phosphodiesterase 1 (TDP1): qHTS in cells in absence of CPT | DT40 Tdp1-/- hTDP1 cells, no CPT, ATP luminescence, 48 h | Potency, µM (doses to about 46.2 µM), inactives show top-dose activity change, negative = growth inhibition, most hits filed as inhibitors | hit rate 15% among 420,000 | AID 686978, 2013; note: potency is the fitted concentration of half-maximal effect; % is set by controls: 0 for no effect and ±100 for the full control effect; nearly all actives have a fitted effect of over 55% in size
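Growth kinetics read by CellTiter-Glo luminescence after ≥48 hr at 37 °C. Cells: DT40 Tdp1-/- stably carrying human TDP1, 400 per well, compound exposure in the absence of CPT (DMSO vehicle).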
* hit, by the source's call; ? = inconclusive; · = no result shown; ! = not confirmed by another sample; [ ] = dose if it differs, or a comment. Unless noted, calls come from the whole dose curve; as a rule, active = well fitted curve in the direction sought with a large enough effect; inconclusive = small, poorly fitted or top-dose-only effect, or another doubt; inactive = no such curve, though single readings can be large; an effect the other way counts as inactive or inconclusive.

SMILES	IL1B secr inh	TDP1 cell CPT	TGFb inhibitor	HepG2 tox	TDP1 inh	DT40 TDP1 no CPT
NC(=O)c1cc(Cl)ccc1OCC(=O)NC1CC1	17	15%	-6%	18%	0%	-15%
CN1CCc2c(sc3c2c(=O)n(-c2ccccc2)c2nnc(SCc4ccc(Cl)cc4)n32)C1	-81*	13µM*	0%	-17%	1%	?
COc1ccc(-c2ccc(C(=O)NCc3ccc(F)c(F)c3)c3occc23)c(C)c1	-59*	?	-16%	-28%	·	?
COc1ccc2ccccc2c1-c1c(OC)ccc2ccccc12	·	·	·	·	5%	·
Cc1ccc(/C=N/NC(=O)CCCOc2ccc(Cl)cc2Cl)cc1	-77*	8.2µM*	-1%	-62%	8%	10µM*
CCOc1ccccc1CNS(=O)(=O)c1cnc(N)nc1	·	-2%	-14%	-5%	-3%	?
CCc1cccc(CC)c1NC(=O)CCS(=O)(=O)c1ccc(Br)s1	·	0%	-12%	0%	0%	-1%
O=C(CCCSc1nnnn1-c1cccc2ccccc12)c1ccc(F)cc1	-4	-16%	-4%	-25%	4%	21µM*
CC(C)(C)NC(=O)[C@@H]1C[C@H]2CCCC[C@@H]2CN1C[C@H](O)[C@H](Cc1ccccc1)NC(=O)[C@@H](CC(N)=O)NC(=O)c1ccc2ccccc2n1	·	·	·	·	6%[21 µM]	·
C#Cc1cccc(Nc2ncnc3cc(OC)c(OC)cc23)c1	·	?	·	·	10%	23µM*
O=C(CCc1ccccc1)N[C@@H]1c2ccccc2CC[C@H]1OCc1ccccc1	-7	?	-27%	-13%	-3%[56.1 µM]	12µM*
NC(=O)COC(=O)c1cc(-c2ccco2)nc2ccccc12	-20	7%	6%	-15%	·	-3%
CC(=O)Nc1cccc(OCCCNS(=O)(=O)c2ccc(C#N)cc2)c1	40	?	0%	7%	5%	?
CCC(C)Nc1nc(N)c([N+](=O)[O-])c(Nc2ccccc2OC)n1 (configuration not stated)	-88*	?	-38%	22%	3%	?
CC1(C(=O)Nc2cccc(OC(F)(F)F)c2)Cc2c(-c3ccc4c(c3)OCO4)ccnc2O1 (configuration not stated)	90	21µM*	?	-30%	·	?
COc1cc2[nH]c(=O)n(CCCC(=O)NCc3ccccc3)c(=O)c2cc1OC	·	-11%	-6%	2%	3%	-9%
Cc1nn(Cc2ccccc2Cl)c(C)c1C(=O)NCC(c1cccs1)N1CCOCC1 (configuration not stated)	46	-19%	-25%	-20%	0%	-21%
Cc1cccc(N2CCN(C(=O)Cn3ncc4c3-c3ccccc3OC4)CC2)c1C	·	18µM*	?	-51%	4%	16µM*
CC1CC=CC2C1C(=O)N(Cc1ccccc1)C2c1ccc(F)c(Br)c1 (configuration not stated)	·	·	?	-83%	-3%	·
Cn1c2cc(C=O)sc2c2cnn(Cc3ccccc3F)c(=O)c21	·	·	·	·	-2%	·
Cc1cccc(NC(=S)N(Cc2cccs2)Cc2cc3cc(C)ccc3[nH]c2=O)c1	11	18µM*	2%	-2%	3%	21µM*
CCCCN(C1CCS(=O)(=O)C1)S(=O)(=O)c1ccc(OC)c(OC)c1 (configuration not stated)	6	-6%	?	-2%	0%	-2%
O=C(CSc1nc(-c2ccccc2)nc2ccccc12)Nc1cccc(C(=O)O)c1	2	?	0%	-2%	5%	?
COc1cccc(C(C(=O)NC(C)(C)C)N(Cc2ccc(C)cc2)C(=O)CCC(=O)Nc2cc(C)on2)c1OC (configuration not stated)	-11	?	4%	-3%	9%	?
O=C(COc1ccccc1)Nc1ccccc1C(=O)OCc1cc(=O)n2nc(C3CC3)sc2n1	·	-3%	-23%	-3%	4%	?
SMILES	IL1B secr inh	TDP1 cell CPT	TGFb inhibitor	HepG2 tox	TDP1 inh	DT40 TDP1 no CPT
O=C(Nc1ccc2c(c1)CN(C(=O)Nc1ccc(F)cc1)CC2)c1ccccn1	-15	5.8µM*	?	-33%	·	4.1µM*
COc1ccc(CN(Cc2ccccc2)C(=O)c2cccc(C#N)c2)cc1COc1ccc(NC(C)=O)cc1	·	8.9µM*	·	·	0%	14µM*
CCn1c(SCc2ccc(F)cc2Cl)nnc1-c1nonc1NC(C)=O	·	16µM*	?	-13%	3%	18µM*
CCC(C)NC(=O)c1csc2c1CCCCC2 (configuration not stated)	10	-9%	-3%	-12%	5%	-9%
Cc1c(NC(=O)c2cc([N+](=O)[O-])ccc2N2CCOCC2)cccc1-c1nc2ccccc2o1	·	?	?	-13%	-3%	26µM*
Cc1ccc(NC(=O)C(C)OC(=O)c2nc(Cl)ccc2Cl)cc1S(=O)(=O)N1CCOCC1 (configuration not stated)	21	0%	3%	-13%	·	4%
COc1cc2c(NC3CCN(C)CC3)nc(N3CCCN(C)CC3)nc2cc1OCC1CCCCN1 (configuration not stated)	·	11µM*	11µM*	-11%	·	?
O=C1/C(=C\c2ccc(Cl)c(Cl)c2)CN(C(=O)CCN2CCOCC2)C/C1=C/c1ccc(Cl)c(Cl)c1	-101*	0.58µM*	2.8µM*	16µM*	·	0.82µM*
CCc1ccc(-c2cc3c(N4CCN(c5ccccc5)CC4)nccn3n2)cc1	·	?	-16%	-14%	7%	21µM*
COc1cc(CC(=O)OCC(=O)c2ccc3c(c2)OCCO3)cc(OC)c1OC	60	1.3µM*	-26%	-6%	6%	1.3µM*
O=C1C=CC2C(c3ccc4c(c3)OCO4)CC1N2Cc1ccccc1 (configuration not stated)	-18	8.2µM*	5%	0%	-5%	6.5µM*
N#C/C(=C\c1ccc(-c2cccc(Cl)c2)o1)C(=O)Nc1cccc(C(F)(F)F)c1	·	?	34%	-10%	0%[12.3 µM]	?

Screens as filed in PubChem.
